RGS16-Gao HTS: regulators of human RGS16-Galphao interaction; O15492+P09471; bead-based flow cytometry RGS16-Galphao binding, fluorescence; actives lie on both sides; binding response (% of control), % at 10 µM; 220,000 compounds, 0.38% hits; call rule not given here;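 also: Galphao activated by GDP with aluminum fluoride before binding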
Target sequence (O15492 whole entry, looked up): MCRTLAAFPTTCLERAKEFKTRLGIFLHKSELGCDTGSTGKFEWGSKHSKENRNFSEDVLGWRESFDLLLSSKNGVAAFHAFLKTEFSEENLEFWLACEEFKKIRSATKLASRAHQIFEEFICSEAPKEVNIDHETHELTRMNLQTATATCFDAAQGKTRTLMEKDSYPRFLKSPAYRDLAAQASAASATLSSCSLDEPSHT
Target sequence (P09471 whole entry, looked up): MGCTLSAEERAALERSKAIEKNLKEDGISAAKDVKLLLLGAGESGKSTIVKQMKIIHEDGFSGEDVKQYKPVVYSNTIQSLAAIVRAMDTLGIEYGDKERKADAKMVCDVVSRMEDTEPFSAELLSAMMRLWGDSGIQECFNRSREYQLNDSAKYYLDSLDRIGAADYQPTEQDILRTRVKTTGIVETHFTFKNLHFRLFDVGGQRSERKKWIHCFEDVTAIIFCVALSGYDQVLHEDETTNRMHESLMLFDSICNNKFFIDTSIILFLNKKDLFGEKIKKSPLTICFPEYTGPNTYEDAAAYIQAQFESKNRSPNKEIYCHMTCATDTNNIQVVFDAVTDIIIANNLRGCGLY
RGS8-Gao: modulates binding of RGS8 to human Galphao. P09471. multiplexed bead flow cytometry; actives lie on both sides. response (percent of control binding), % at 10 µM. 220,000 compounds, 0.34% hits; in the data active = response below about 60% or above about 140%; inactive = in between;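 also: Galphao activated as the GDP aluminium fluoride complex binding bead-coupled RGS8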
GSH fluor: GSH bead compound fluorescence profile | GSH beads flow cytometry, compound fluorescence 488/530 nm; stronger effect = higher value | fluorescence (KMESF) at 10 µM | 190,000 compounds, 0.25% hits | AID 1776; in the data active = fluorescence above about 89;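 also: glutathione beads carrying GST-tagged Bcl family fusion proteins plus one bare bead set; values are compound well signal with DMSO vehicle wells as background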
Avidin fluor: avidin bead compound fluorescence profile; Avidin beads, compound fluorescence 488/530 nm, flow cytometry; stronger effect = higher value; fluorescence (KMESF) at 10 µM; 220,000 compounds, 0.38% hits; AID 1775; in the data active = fluorescence above about 47
RGS4-Gao reg: modulates binding of RGS4 to human Galphao. binding response (% of control), % at 10 µM. Multiplexed bead flow cytometry; actives lie on both sides. P09471. AID 1415. 220,000 compounds, 0.33% hits; in the data active = binding response below about 49% or above about 150%; inactive = in between;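 also: fluorescent Galphao activated with aluminum fluoride binding bead-coupled RGS4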
RGS7-Gao reg: modulates binding of RGS7 to human Galphao; P09471; Multiplexed bead flow cytometry; actives lie on both sides; binding response (% of control), % at 10 µM; 220,000 compounds, 0.35% hits; AID 1439; in the data active = binding response below about 49% or above about 150%; inconclusive = no clear call, values can overlap the other calls; inactive = in between;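 also: fluorescent Galphao held in activated GDP-AlF4 state binding bead-coupled RGS7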
* hit, by the source's call; ? = inconclusive; / = no result shown; [ ] = remark or other dose. Rows were chosen to be rich in hits. Some 1.2% of all compounds tested hit in one or more screens of this group.

SMILES	RGS16-Gao HTS	RGS8-Gao	GSH fluor	Avidin fluor	RGS4-Gao reg	RGS7-Gao reg
Cc1cc(C)n2nc3nc(N4CCCC4)nc(-c4ccccc4)c3c2n1	97.1	102.5	9	58*	104.1	115.0
COc1ccccc1NC(=O)Nc1ccc(Br)cn1	110.1	102.6	266*	6	106.3	107.0
Cc1nc(N2CCN(c3ccccc3)CC2)[nH]c(=O)c1Cc1cccc2ccccc12	93.7	95.8	23	197*	113.9	148.1
O=C(CS(=O)(=O)c1ccc2ccccc2c1)N1CCCCCC1	100.3	103.1	9	13	100.8	107.9
CCN1/C(=C/c2ccc3cc(C)ccc3[n+]2CC)Sc2cc(C)c(C)cc21	91.2	79.7	15	25	112.8	143.9
COc1ccc(OCCC(=O)OCC(=O)NCc2ccco2)cc1	92.2	99.1	259*	6	92.5	94.4
Cc1ccc(S(=O)(=O)N(CC(=O)N2CCCCCC2)c2ccccc2)cc1	101.3	101.0	34	9	99.8	98.5
CC(C)[C@H](NC(=O)c1ccccc1)C(=O)OCC(=O)NCCC1=CCCCC1	140.1	111.3	8	54*	113.3	128.6
C/C(=N\OC(=O)Nc1ccccc1)c1cnn(-c2cc(C(F)(F)F)cc(C)n2)c1C	95.9	99.6	/	7	102.7	?
Cc1ccc(C(CC(=O)NCCCN(C)C)c2ccc(OC(C)C)cc2)cc1 (stereo not given)	79.5	89.5	/	4	77.5	?
CC(C)(C)NC(=O)c1cccc(NC(=O)c2ccco2)c1	79.7	89.5	99*	4	97.6	95.0
OC(CN1CCOCC1)c1ccc(F)cc1 (stereo not given)	101.9	100.4	11	13	101.5	?
Cc1ccc(CNC(=O)C2CCCN(S(=O)(=O)c3c(C)noc3/C=C/N(C)C)C2)cc1 (stereo not given)	98.4	100.3	/	9	100.0	?
Cc1nnc(NC2=NCCC2)o1	100.6	100.0	20	95*	105.2	129.2
O=C(N/N=C/c1cc([N+](=O)[O-])ccc1Cl)c1cc(-c2ccccc2)nc2ccccc12	105.2	104.3	/	7	97.5	?
O=C(CSc1nnc(COc2cccc3cccnc23)o1)N1CCN(C(=O)c2ccco2)CC1	108.4	107.6	136*	6	116.8	111.6
COc1cccc2cc(C(=O)N3CCCCC3C)c(=O)oc12 (stereo not given)	109.1	109.7	120*	5	112.6	109.7
Cc1cc(C)n2ncc(C(=O)NCc3ccccc3)c2n1	105.3	102.1	264*	7	99.5	98.7
CCC(C)NC(=O)CN1C(=O)NC2(CCc3ccccc3C2)C1=O (stereo not given)	101.9	100.0	12	9	103.2	?
Cc1ccc(-c2nn(-c3ccccc3)cc2/C=C2\SC(=S)N(CC(=O)O)C2=O)cc1	49.5	98.8	/	8	95.4	?
Nc1[nH]nc2nc(N3CCCC3)nc(-c3ccccc3)c12	101.6	100.2	33	3	97.9	96.0
CCCCn1c(CN2CCN(C)CC2)nc2ccccc21	99.3	99.7	25	10	101.2	99.2
Cc1cc(=O)oc2cc(OCc3nnc(-c4ccccc4Br)o3)ccc12	100.6	97.6	12	49*	97.6	103.5
O=C(CN1CCC(NC(=O)c2ccco2)CC1)Nc1cccc2ccccc12	109.0	107.2	120*	6	118.7	116.5
O=[N+]([O-])c1ccc(/C=C/C2=NN(c3ccccc3)C(c3ccco3)C2)cc1 (stereo not given)	222.8*[activator]	111.2	83	186*	285.4*[activator]	246.4*[activator]
SMILES	RGS16-Gao HTS	RGS8-Gao	GSH fluor	Avidin fluor	RGS4-Gao reg	RGS7-Gao reg
COc1ccccc1NC(C)=O	-1.1	80.8	251*	4	78.4	75.6
Cc1cc(C)cc(N(CC(=O)NCc2ccco2)C(=O)CCC(=O)Nc2ccccn2)c1	102.0	100.2	24	33	100.3	100.9
COC(=O)c1sc2ccccc2c1N	104.1	102.3	17	7	98.2	98.4
CCOC(=O)C1=C(C)NC(SC)=NC1c1ccc(OC)cc1 (stereo not given)	109.8	103.4	111*	4	107.0	106.1
CCCCCNC(=O)Cc1cc(=O)[nH]c(=O)[nH]1	102.4	99.3	27	7	98.8	98.9
CCn1c(C)cc2c(c1=O)C(c1ccc3c(c1)OCO3)C(C#N)=C(N)O2 (stereo not given)	105.6	102.8	17	63*	105.5	113.9
